# Rows were chosen to be rich in hits. Some 5.9% of all compounds tested hit in one or more screens of this group.
# GLP-1R inv ag: acts as inverse agonist at human GLP-1 receptor; P43220; HEK293 GLP-1R CRE-luciferase, luminescence, 24 h; GLP-1R form is constitutively active; Potency, µM (highest dose often 38.3 µM), without a hit: at the highest dose activity change, negative = inhibition, actives largely listed as inhibitors; 1.6% of 410,000 active; AID 624417; further: on the % scale 0 is the no-effect control and ±100 the full control effect; nearly all actives have a fitted effect of over 55% in size
#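 Readout was luciferase luminescence, measured 12 min after detection reagent at room temperature. Beforehand, GLP-1R reporter HEK293 cells had sat 12 h, then received compounds for 24 hr at 37 deg C.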
# RORgamma inh: ROR gamma (mouse) transcription inhibition; Potency, µM (highest dose often 53.6 µM), for inactives: top-dose activity change, negative = inhibition, usual class: inhibitors; 5.4% of 310,000 active; Drosophila S2 Gal4-RORgamma UAS-luciferase reporter, 20 h; AID 2551; further: on the % scale 0 is the no-effect control and ±100 the full control effect; nearly all actives have a fitted effect of over 60% in size
# Target sequence (P51450 whole entry, looked up, the tested form may be a part): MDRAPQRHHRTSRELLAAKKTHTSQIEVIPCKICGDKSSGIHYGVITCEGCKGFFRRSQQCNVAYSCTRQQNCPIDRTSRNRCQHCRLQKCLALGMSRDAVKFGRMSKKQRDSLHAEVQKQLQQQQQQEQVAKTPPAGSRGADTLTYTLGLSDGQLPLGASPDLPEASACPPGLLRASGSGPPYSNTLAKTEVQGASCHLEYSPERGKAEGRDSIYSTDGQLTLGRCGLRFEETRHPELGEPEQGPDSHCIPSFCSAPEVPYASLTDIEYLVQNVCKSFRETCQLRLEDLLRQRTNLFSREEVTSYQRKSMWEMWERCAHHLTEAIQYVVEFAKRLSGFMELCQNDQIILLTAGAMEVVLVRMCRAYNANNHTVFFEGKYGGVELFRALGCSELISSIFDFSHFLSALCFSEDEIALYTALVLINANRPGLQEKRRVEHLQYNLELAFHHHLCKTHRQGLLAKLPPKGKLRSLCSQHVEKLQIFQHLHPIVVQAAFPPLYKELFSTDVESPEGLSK
#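 Schneider cells (Drosophila), stable Gal4 DBD–ROR gamma + UAS-luc; 1 hr cmpd preincubation; Cu2+ induction 700 uM final; 20 hr ambient; luminescence.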
# GLP1R ag: activates the human GLP-1 receptor | P43220 | HEK293 GLP-1R CRE-luciferase, luminescence, 4-6 h; cells express a hypersensitive GLP-1R form | Potency, µM (top dose mostly 45.6 µM), inactives show at the highest dose activation, usual class: activators | 0.007% of 380,000 active; further: % of control where 0% means no effect
# GLP1R cytotox: cytotoxicity in counter-screen for GLP-1R inverse agonists; HEK293 cAMP-luciferase reporter cells, luminescence, 24 h; Potency, µM (top dose mostly 38.3 µM), for inactives: at the highest dose activity change, negative = inhibition, most hits filed as inhibitors; AID 624418; 0.13% of 410,000 active;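 further: loss of luciferase light is scored as toxicity; on the % scale 0 is the no-effect control and ±100 the full control effect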
#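 Compound-treated cells are incubated 24 hr at 37 deg C under 5% CO2 after a 12 hour attachment period, then luciferase detection reagent is added and luminescence is measured following 12 min at room temperature; lowered signal indicates toxicity.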
# VP16 counter: inhibits Gal4-VP16 luciferase reporter, ROR gamma counter-screen; AID 2546; Potency, µM (series often up to 53.6 µM), without a hit: top-dose activity, negative = inhibition, most hits filed as inhibitors; Drosophila S2 Gal4-VP16 UAS-luciferase, luminescence, 20 h; 3.5% of 310,000 active;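 further: Gal4-VP16 expression switched on by copper sulfate through the metallothionein promoter; on the % scale 0 is the no-effect control and ±100 the full control effect; nearly all actives have a fitted effect of over 50% in size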
# Numbers without * were called inactive; ? = inconclusive; · = not tested or not shown; [ ] = remark or other dose. The call rests on the fitted dose curve; in most records, active means well fitted curve in the direction sought with a large enough effect; inconclusive means small, poorly fitted or top-dose-only effect, or another doubt; inactive means no such curve, though single readings can be large; an effect the other way counts as inactive or inconclusive. Potency means the concentration at half of the fitted maximal effect.
SMILES,GLP-1R inv ag,RORgamma inh,GLP1R ag,GLP1R cytotox,VP16 counter
CC(C)C(=O)Nc1ccc(NC(=S)NC(=O)c2ccc([N+](=O)[O-])cc2)cc1,2%,10µM*,1%,-13%,0%
CC(=O)Nc1ccc(-c2csc(NC(=O)Cc3ccccc3F)n2)cc1,?,24%,20%,-7%,9%
COc1ccc(C2CC(=O)c3cc(-c4nc(-c5cccc([N+](=O)[O-])c5)cs4)c(=O)n(-c4ccccc4C)c3C2)cc1 (configuration not stated),5%,·,-2%,4%,·
CN1/C(=C\C(=S)NC(=O)c2ccc([N+](=O)[O-])cc2)C(C)(C)c2ccccc21,-46%,3.5µM*,-5%,?,4µM*
CCOC(=O)c1sc(Nc2nc3ccc(OC)cc3s2)cc1C,?,?,27%,371%,1%
COc1ccc(/C=N/NC(=O)c2cccc([N+](=O)[O-])c2)cc1OS(=O)(=O)c1ccc(C)cc1,?,4µM*,4%,?,?
COc1ccc(NC(=O)c2cnc(C)cn2)c2ncccc12,·,0.32µM*,·,·,0.56µM*
CC1=CC2C(C)(C)CC(=O)C[C@]2(C)CC1COc1ccc2c(c1)CC(=O)C=C2 (some centres not stated),·,-2%,·,·,-13%
CCOc1ccc(C(=O)NC(=S)Nc2cccnc2)cc1,3%,-16%,-1%,-4%,0%
CCc1c(C)sc(NC(=S)NC(C)C2CCCO2)c1C(=O)OC (configuration not stated),?,16µM*,21%,?,10µM*
Cc1nn(-c2ccc3nncn3n2)c(C)c1CCC(=O)Nc1ccc(OC(F)(F)F)cc1,3%,·,·,-6%,·
COc1ccc2cc(CNCCOCCOCCNCc3ccc4cc(OC)ccc4c3)ccc2c1,?,·,-37%,4µM*,·
COc1cc(/C=C2\CCCc3c2nc2ccccc2c3C(=O)O)cc(Br)c1O,72%,3%,11%,-4%,-2%
COc1ccccc1-n1c(Cc2cccs2)n[nH]c1=S,-5%,10µM*,9%,3%,-17%
Cc1cc(C)c(NC(=S)NC(=O)c2c(Cl)c(C)nn2C)c([N+](=O)[O-])c1,-12%,20µM*,7%,0%[1.53 µM],?
Cc1ccc2[nH]c(O)c(N=NC(N)=S)c2c1,16%,20%,3%,17%,2%
CCNc1nc(NCC)nc(N(CC)C(N)=S)n1,105%,5µM*,24%,-7%,?
CC(C)Oc1ccc(C(=O)Nc2ccc(N3CCN(C(=O)c4ccco4)CC3)cc2)cc1,2%,?,14%,-17%,21%
COc1ccc(OC)c(/C=N/NC(=O)c2csc3ccccc23)c1,-4%,13µM*,19%,-6%,0%
Cc1nc(C(=O)NNC(=O)c2ccccc2Cl)c(C(F)(F)F)o1,10%,?,2%,23%,-15%
O=C(COc1ccccc1)Nc1nnc(-c2ccccc2Cl)o1,7%,·,0%,-1%,·
COc1ccc(C2CC(c3ccccc3)Oc3cc(OC)c(OC)c(OC)c32)cc1 (configuration not stated),·,-9%,·,·,6%
O=C(CC(SCc1ccco1)c1ccc(O)cc1)c1cccs1 (configuration not stated),-3%,0.89µM*,-24%,-13%,-14%
Cc1c(C(=O)c2no[n+]([O-])c2C(=O)c2cnn(C)c2C)cnn1C,?,10µM*,-21%,?,8.9µM*
CCCCCCn1c(=O)c(-c2ccccc2)c(O)c2ccccc21,?,1%,2%,-2%,-11%
Cc1ccc(-c2cc(-c3n[nH]c(=S)n3C)c3ccccc3n2)cc1,38%,1.3µM*,16%,-1%,-14%
Clc1ccc(-c2cc(-c3nnc4n3CCCCC4)c3ccccc3n2)cc1,9%,?,1%,-2%,3.2µM*

# Screening results: PubChem, National Center for Advancing Translational Sciences (NCATS)
